From PubChem BioAssay (NCATS)
Results filed as inconclusive are left out. Unmarked numbers belong to inactive results. Calls follow the shape of the dose curve; as a rule, active = well fitted cell-killing curve with a large enough effect; inconclusive = small, poorly fitted or top-dose-only effect, or effect the other way; inactive = flat fitted curve, though single readings scatter. Where a SMILES comes first, the peptide text is derived from it. The star is where a group is joined. Hexanoyl = CCCCCC(=O)*

What follows are compounds tested on Tov-21-G (assay: Primary qHTS to identify gynecologic anti-cancer compounds using libraries of approved drugs and bioactive compounds (AID 1345084; also: nearly all actives have a fitted effect of over 55% in size)). Settings: Gynecologic cancer cell panel viability, ATPlite luminescence, 48 h; series mostly up to 57.5 µM; activity change, negative = cytotoxicity: at the top concentration.
How it was run: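 Cells, 1,000 per well, plated 16 h, then exposed 48 h at 37 C to compounds. Viability by ATPlite luminescence after 15 min at room temperature.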
% is scaled to controls: 0 for no effect and ±100 for the full control effect.

| Compound | activity change, negative = cytotoxicity |
| --- | --- |
| COc1cc(O)c2c(c1)C1(OC2=O)C(C)=CC(=O)C1O (centres undefined) | -0.318% |
| CC1CCC2(NC1)OC1C(O)C3C4CCC5CC(O[C@@H]6O[C@H](CO)[C@@H](O)[C@H](O)[C@H]6O[C@@H]6O[C@@H](C)[C@H](O)[C@@H](O)[C@H]6O)CCC5(C)C4CCC3(C)C1C2C (some centres undefined) | 4.2% [at 25.3 µM] |
| Cc1c(C)c(NCC(=O)N(C)C2CCN(Cc3ccc(C(N)=O)cc3)CC2)c(C)c(C)c1N | 6.41% |
| CC1(C(=O)O)CCCC2(C)C3CCC4CC3(CCC12)CC4(O)CO (centres undefined) | -7.02% [at 38.5 µM] |
| CCCN(CCN1CCN(c2ccccc2OC)CC1)C1CCc2ncsc2C1 (centres undefined) | 7.51% |
| CC/C=C\CC1C(CC(=O)O)CCC1OC1OC(CO)C(O)C(O)C1O (centres undefined) | -2.38% [at 38.5 µM] |
| CCN1CCN(C(=O)N[C@@H](C(=O)N[C@@H]2C(=O)N3[C@@H]2SC(C)(C)[C@@H]3C(=O)O)c2ccccc2)C(=O)C1=O | 0.737% |
| H-DPPDPDRFYGMM-NH2 | 6.63% [at 25.3 µM] |
| C/C=C(\C)C1C(C)=CC2CCC(OS(=O)(=O)O)C(C)C2C1/C=C/C=C/C(=O)O (centres undefined) | -10.2% [at 25.3 µM] |
| CC(=O)NC(Cc1c[nH]c2ccccc(=O)c12)C(=O)O (centres undefined) | 5.82% |
| O=C(Cn1c2ccccc2c2nc3n(c(=O)c21)CCS3)N1CCCC1 | 7.25% |
| Nc1nc2c(nc(Sc3ccc(Cl)cc3)n2[C@@H]2O[C@@H]3COP(=O)(O)O[C@H]3[C@H]2O)c(=O)[nH]1 | 5.2% |
| C/C=C/C=C/C=C/C(=O)O[C@@H]1C=C(CO)[C@](O)(CO)[C@@]2(C)CCCC(C)(C)[C@H]12 | -1.43% [at 38.5 µM] |
| CCOc1ccc(-c2cc(NC(=O)c3c(F)cccc3F)c(C(=O)O)s2)cc1 | 0.553% |
| Cc1ccccc1NC(=O)Nc1ccc(CN2C(=O)N([C@@H](CC(C)C)C(=O)N[C@@H](CC(=O)O)c3ccccc3)C(=O)C2(C)C)cc1 | 7.34% |
| CC1=C[C@H](O)[C@H]2C(C)(C)CCC[C@]2(C)[C@@]1(O)CO | 3.02% |
| CC(=O)OC1(C)CC(O)C2(O)C=COC(OC3OC(CO)C(O)C(O)C3O)C12 (centres undefined) | -1.24% [at 25.3 µM] |
| CCC(C)C1NC(=O)C2C(C)CCN2C(=O)C(CC(O)CO)OC(=O)CCNC(=O)C(C)N(C)C(=O)C(C(C)C)N(C)C1=O (centres undefined) | -10.5% [at 25.3 µM] |
| CCCCCC(=O)N1CCC[C@H]1C(=O)N[C@@H](Cc1ccc(O)cc1)C(=O)OC (Hexanoyl-Pro-Tyr-OMe) | 1.77% |
| COc1ccc(C(=O)NCc2cc(C(C)C)no2)cc1OC1CCN(C)CC1 | 0.819% |

| Compound | activity change, negative = cytotoxicity |
| --- | --- |
| Cc1nc2ccccc2c(-c2ccc3c4c(ccnc24)CCO3)c1[C@H](OC(C)(C)C)C(=O)O | 3.99% |
| O=C(O)Cn1nnc(-c2ccc(CN(CCCCOc3ccc(CN4CCCC4)cc3)CCc3ccccc3)cc2)n1 | 13.8% |
| COc1cc(Nc2ccc([N+](=O)[O-])cc2C(=O)O)cc2ccccc12 | 2.59% |
| Nc1c(-c2ccccc2)nc(Cl)c2c(O)n[nH]c(=O)c12 | 6.77% |
| O=C(O)c1cccc(CN2C(=O)/C(=C(\c3ccccc3)c3ccc(Cl)cc3)c3ccccc32)c1 | 18.3% |
| Cc1cc(O[C@@H]2O[C@H](COC(=O)CC(=O)O)[C@@H](O)[C@H](O)[C@H]2O)c(C(C)C)cc1O | -2.06% [at 25.3 µM] |
| CC1(C)C[C@H]2C=C(C=O)[C@]3(C(=O)O)C[C@]3(C)[C@H]2C1 | -2.37% |
| COc1c(-c2ccc(O)cc2)cc(OC)c2c1oc1cc(O)c(OC3OC(CO)C(O)C3O)cc12 (centres undefined) | 2.11% [at 25.3 µM] |
| CC1OC(O[C@@H]2[C@H](O)[C@@H](OC3OC(CO)C(O)C(O)C3O)[C@H](OC(=O)[C@]34CCC(C)(C)C[C@H]3C3=CCC5[C@@]6(C)CC[C@H](O[C@@H]7O[C@H](C(=O)O)[C@@H](O)[C@H](O[C@@H]8OC[C@@H](O)[C@H](O)[C@H]8O)[C@H]7O[C@@H]7O[C@H](CO)[C@H](O)[C@H](O)[C@H]7O)[C@@](C)(C=O)C6CC[C@@]5(C)[C@]3(C)C[C@H]4O)O[C@@H]2C)C(O)C(O)C1OC1OCC(O)C(O)C1O (some centres undefined) | -1.56% [at 6.55 µM] |
| O=c1[nH]ccc2nc(-c3ccc(CN4CCC(c5nc(-c6ccccn6)n[nH]5)CC4)cc3)c(-c3ccccc3)cc12 | -16.7% |
| O=C1C[C@@]2(C(=O)N1)C(=O)N(Cc1ccc(Br)cc1F)C(=O)c1cccn12 | 2.12% |
| C/C=C(\C)C(=O)OC[C@H]1O[C@H](O[C@H]2O[C@H](CO)[C@@H](O)[C@H](O)[C@H]2O[C@@H]2O[C@H](CO)[C@@H](O)[C@H](O)[C@H]2O)[C@H](O[C@@H]2O[C@H](CO)[C@@H](O)[C@H](O)[C@H]2O)[C@@H](O)[C@@H]1O | 1.33% [at 25.3 µM] |
| CC1(C)CC[C@]2(C(=O)O)CC[C@]3(C)C(=CCC4[C@@]5(C)CC[C@H](O[C@@H]6O[C@H](C(=O)O)[C@@H](O)[C@H](O[C@@H]7O[C@H](CO)[C@H](O)[C@H](O)[C@H]7O)[C@H]6O[C@@H]6O[C@H](CO)[C@@H](O)[C@H](O)[C@H]6O)C(C)(C)C5CC[C@]43C)[C@@H]2C1 (some centres undefined) | -6.57% [at 6.55 µM] |
| C[C@H]1[C@@H](O)[C@H](O)C2[C@]3(C)C([C@@H](O)[C@H]4OC(=O)[C@@H]1[C@@]24C)[C@](C)(O)C=C[C@H]3O[C@@H]1O[C@H](CO)[C@@H](O)[C@H](O)[C@H]1O (some centres undefined) | 17.6% [at 25.3 µM] |
| CCCCNc1nc(N)c2[nH]c(=O)n(Cc3ccc(OCCN(C)C)nc3)c2n1 | 11.4% |
| CSCC1OC(n2cnc3c(N)ncnc32)C(O)C1O (centres undefined) | 2.51% |
| C[C@]1(O)CC[C@@H]2C(C(=O)O)=CO[C@@H](O[C@@H]3O[C@H](CO)[C@@H](O)[C@H](O)[C@H]3O)[C@@H]21 | 7.33% [at 38.5 µM] |
| C[C@@H]1C[C@H]2OC(=O)[C@@]3(C)CCC[C@](C)(C23)[C@@]1(O)CCC1=CC(=O)OC1O (some centres undefined) | 4.41% [at 38.5 µM] |
| NC(=O)NCCCC(NC(=O)Cc1ccccc1)C(=O)O (centres undefined) | 11% |
